Screens: PubChem, Broad Institute
Tcruzi prolif: inhibitors of T. cruzi proliferation; hit rate 5.9% among 77,000; inhibition, % at 8.34 µM; T. cruzi beta-gal in NIH3T3, GalScreen luminescence, 90 h;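 active = mean inhibition above about 93%, with at least 55% of replicates each passing it, limit read from the data, passing the limit was not always enough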
Pf Dd2 growth: blocks growth of Plasmodium falciparum Dd2 parasites; AID 1159554; P. falciparum Dd2 growth, SYBR Green, 72 h; stronger effect = lower value; activity change, % at 10 µM; hit rate 2.3% among 94,000; in the data active = activity change below about -80%
C diff HTS: blocks growth of Clostridium difficile; Clostridium difficile clinical isolate growth, OD600, 24 h; stronger effect = lower value; growth activity, negative = inhibition, % at 16 µg/mL (by protocol); hit rate 0.25% among 86,000;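 active = mean growth activity at or below -80% and every replicate also at or below -80%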
Of the large screens only hits and unclear results are named; the others gave an inactive call. In the library only some 6.7% were active in any assay of this set; here they are far more common.

O=C(Nc1ccccc1)N1CCCCN2[C@H](C1)[C@@H](c1ccc(Br)cc1)[C@@H]2CO	none
C[C@@H]1CN([C@H](C)CO)C(=O)c2cccc(NS(=O)(=O)c3cn(C)cn3)c2O[C@@H]1CN(C)C(=O)Nc1ccc2c(c1)OCO2	none (no result: C diff HTS)
CCC(=O)N1CCCCN2[C@H](CO)[C@@H](c3ccc(/C=C/c4ccccc4)cc3)[C@H]2C1	none
C[C@@H]1CN([C@@H](C)CO)C(=O)c2c(c3ccccc3n2C)-c2ccccc2CO[C@H]1CN(C)C(=O)c1cc(Cl)cc(Cl)c1	Pf Dd2 growth -82.7 (no result: Tcruzi prolif)
C[C@@H]1CN([C@@H](C)CO)C(=O)Cc2cc(NC(=O)Nc3cccc4ccccc34)ccc2O[C@H]1CN(C)Cc1ccc(C(=O)O)cc1	none (no result: Tcruzi prolif)
C[C@H](CO)N1C[C@H](C)[C@H](CN(C)Cc2ccc(C(=O)Nc3ccccc3N)cc2)Oc2ccc(NS(=O)(=O)c3ccccc3)cc2CC1=O	Pf Dd2 growth -85.5
CCCC#Cc1ccc([C@H]2[C@@H](CO)N3C(=O)CN(C(=O)c4ccccn4)C[C@@H]23)cc1	none (no result: Tcruzi prolif)
C[C@@H]1CCCCO[C@@H](CN(C)C(=O)Nc2ccc3c(c2)OCO3)[C@@H](C)CN([C@@H](C)CO)C(=O)c2cc(NC(=O)Cc3ccccc3)ccc2O1	Pf Dd2 growth -83.5
C[C@@H]1CN([C@H](C)CO)C(=O)c2cc(NC(=O)Nc3ccccc3)ccc2O[C@@H](C)CCCCO[C@H]1CN(C)Cc1ccc(Cl)c(Cl)c1	Pf Dd2 growth -86
C[C@H](CO)N1C[C@H](C)[C@H](CN(C)Cc2ccc(-c3ccccc3)cc2)OCc2ccccc2-c2ccccc2C1=O	Pf Dd2 growth -87 (no result: Tcruzi prolif)
C[C@H]1CN([C@@H](C)CO)C(=O)Cc2cc(NC(=O)C3CC3)ccc2O[C@H]1CN(C)Cc1ccc(C(F)(F)F)cc1	Pf Dd2 growth -80
O=C(C[C@@H]1CC[C@H]2[C@@H](COC[C@@H](O)CN2S(=O)(=O)c2cccc(F)c2)O1)Nc1ccc(-c2ccccc2)cc1	none
COc1ccc2c3c(n(C)c2c1)[C@@H](CO)N(Cc1ccc2c(c1)OCO2)CC31CN(C(=O)c2ccc3c(c2)OCO3)C1	Pf Dd2 growth -85 (no result: Tcruzi prolif)
CC(C)(C)[S@@](=O)N1Cc2cc(C(=O)NCc3ccc4c(c3)OCO4)nc(-c3cccc(-c4ccncc4)c3)c2[C@H]1CCO	none (no result: C diff HTS)
CCc1cnc(N2[C@@H](C#N)[C@H](c3ccc(C4=CCCCC4)cc3)[C@@H]2CO)s1	none
C[C@@H]1CN([C@H](C)CO)C(=O)c2cc(NC(=O)Nc3ccc4c(c3)OCO4)ccc2O[C@@H](C)CCCCO[C@@H]1CN(C)Cc1ccc(C(F)(F)F)cc1	none (no result: C diff HTS)
O=C(c1ccccc1F)N1C[C@@H]2[C@H](c3ccccc31)[C@@H](CO)N2C(=O)c1ccc(F)cc1	none
C[C@H](NC(=O)[C@@H]1[C@@H](CO)[C@@H]2Cn3c(cccc3=O)[C@@H]2N1Cc1ccncc1)c1ccccc1	none
C[C@@H]1CN([C@@H](C)CO)C(=O)Cc2cc(NS(=O)(=O)c3ccc(F)cc3)ccc2O[C@H]1CN(C)Cc1ccc(C(=O)Nc2ccccc2N)cc1	none (no result: Tcruzi prolif)
COc1ccc(CN2CC3(C2)CN(Cc2ccc4c(c2)OCO4)[C@@H](CO)c2[nH]c4cc(OC)ccc4c23)cc1	Pf Dd2 growth -84 (no result: Tcruzi prolif)
C[C@H]1CCCCO[C@@H](CN(C)C(=O)Nc2ccccc2)[C@@H](C)CN([C@@H](C)CO)C(=O)c2cc(NC(=O)c3ccccc3)ccc2O1	none (no result: C diff HTS)
O=C(C[C@H]1C=C[C@H](NC(=O)C2CC2)[C@@H](CO)O1)Nc1ccccc1	none
C[C@@H]1CCCCO[C@H](CN(C)C(=O)Nc2ccccc2)[C@@H](C)CN([C@@H](C)CO)C(=O)c2cc(NS(=O)(=O)c3ccc(Cl)cc3)ccc2O1	Pf Dd2 growth -89
Cc1noc(C)c1NC(=O)N(C)C[C@@H]1Oc2ccc(NS(=O)(=O)c3cn(C)cn3)cc2CC(=O)N([C@H](C)CO)C[C@H]1C	Pf Dd2 growth -83
Cc1ccccc1S(=O)(=O)N(C)C[C@H]1OCc2ccccc2-c2c(n(C)c3ccccc23)C(=O)N([C@H](C)CO)C[C@H]1C	Pf Dd2 growth -83.7 (no result: C diff HTS)
C[C@H](CO)N1C[C@H](C)[C@@H](CN(C)S(=O)(=O)c2ccccc2)OCc2ccccc2-c2c(n(C)c3ccccc23)C1=O	none (no result: C diff HTS)
CCc1cnc(N2[C@H](CO)[C@@H](c3ccc(-c4cccc(F)c4)cc3)[C@@H]2C#N)s1	none
COC(=O)C[C@@H]1CC[C@@H]2[C@@H](COc3ccc(NS(=O)(=O)c4ccccc4F)cc3C(=O)N2C)O1	none
C[C@@H]1CN([C@H](C)CO)C(=O)c2cc(NC(=O)Nc3ccc(C(F)(F)F)cc3)ccc2O[C@@H](C)CCCCO[C@@H]1CN(C)S(=O)(=O)c1ccc(F)cc1	none (no result: C diff HTS)
N#Cc1ccc(-c2ccc([C@@H]3[C@H](CO)N4CCCCN(C(=O)Nc5ccc(F)cc5)C[C@@H]34)cc2)cc1	none
CCCNC(=O)C[C@@H]1CC[C@H]2[C@@H](COc3ccc(NC(=O)CC)cc3C(=O)N2C)O1	none
COc1ccc(S(=O)(=O)Nc2cccc3c2O[C@H](CN(C)Cc2ccc(C(=O)Nc4ccccc4N)cc2)[C@H](C)CN([C@H](C)CO)C3=O)cc1	Pf Dd2 growth -87
C[C@@H]1CN([C@H](C)CO)C(=O)c2cc(NC(=O)CCC(F)(F)F)ccc2O[C@@H](C)CCCCO[C@H]1CN(C)Cc1ccc(Cl)c(Cl)c1	Pf Dd2 growth -83
CO[C@@H]1CN(C)C(=O)c2cc(NC(=O)NC(C)C)ccc2OC[C@H](C)NC[C@@H]1C	none
O=C(C[C@@H]1CC[C@H](NC(=O)C2CC2)[C@H](CO)O1)NCc1ccncc1	none
C[C@H]1CN([C@@H](C)CO)S(=O)(=O)c2ccc(C#CCN(C)C)cc2O[C@@H]1CN(C)Cc1ccncc1	Tcruzi prolif 97.4
O=C(c1cccc(F)c1)N1CC[C@H]2[C@H](CO)Nc3ccc(-c4ccccc4)cc3[C@H]21	none (no result: Tcruzi prolif)
CCC(=O)N1CC2(CCN(Cc3ccc(Cl)cc3)CC2)c2c(n(C)c3cc(OC)ccc23)[C@H]1CO	Pf Dd2 growth -83 (no result: Tcruzi prolif)
C[C@@H]1CCCCO[C@H](CN(C)CC2CCCCC2)[C@@H](C)CN([C@H](C)CO)C(=O)c2cc(NC(=O)Nc3cccc4ccccc34)ccc2O1	none
COc1ccc2c3c(n(C)c2c1)[C@H](CO)N(C(=O)C1CCCC1)CC31CN(C(=O)CC2CC2)C1	Pf Dd2 growth -85 (no result: Tcruzi prolif)
C[C@@H]1CN([C@H](C)CO)C(=O)c2cccc(NC(=O)c3nc4ccccc4s3)c2O[C@@H]1CN(C)Cc1ccc(C(=O)O)cc1	none
C[C@@H]1CN([C@@H](C)CO)C(=O)c2cc(NC(=O)Nc3cccc4ccccc34)ccc2O[C@@H](C)CCCCO[C@@H]1CN(C)C	Pf Dd2 growth -87
COc1ccc2c3c(n(C)c2c1)[C@@H](CO)N(C(=O)C1CCC1)CC31CN(C)C1	none (no result: Tcruzi prolif)
C[C@@H]1CCCCO[C@@H](CN(C)C(=O)Nc2cccc3ccccc23)[C@@H](C)CN([C@H](C)CO)C(=O)c2cc(NC(=O)Nc3ccc4c(c3)OCO4)ccc2O1	Pf Dd2 growth -87
OC[C@@H]1CC[C@@H]2O[C@H](CCc3ccc(C#CCc4ccccc4)cc3)[C@H](n3cc(-c4ccccc4)nn3)C[C@@H]2O1	Pf Dd2 growth inconclusive (no result: Tcruzi prolif)
COc1ccc(C#Cc2ccc([C@H]3[C@H]4CN(C(=O)Nc5ccc(F)cc5)CCCCN4[C@H]3CO)cc2)cc1	none
C[C@H](CO)N1C[C@H](C)[C@H](CN(C)Cc2ccc(Oc3ccccc3)cc2)Oc2ncc(-c3cccnc3)cc2C1=O	none
